Laboratory results as given in ChEMBL document CHEMBL1157539, “Thousands of chemical starting points for antimalarial lead identification” (Nature, 2010).

The molecules below were run on Plasmodium falciparum (assay: GSK_TCMDC: Inhibition of Plasmodium falciparum 3D7 in whole red blood cells, using parasite LDH activity as an index of growth. Test compounds present at 2uM).
Type: functional

| SMILES | Inhibition [%] |
| --- | --- |
| CC(=O)Nc1ccc(CN2Cc3ccc(NC(=O)Nc4ccc(Oc5ccccc5)cc4)cc3C2)s1 | 91 |
| CCCCCCN1CCCN(Cc2ccc(C(=O)Nc3ccc(C(C)(C)C)cc3)cc2)CC1.O=C(O)C(F)(F)F | 100 |
| CC[C@H](C)CNC(=O)c1ccnc(-c2ccc(CNC3Cc4ccccc4C3)cc2)c1.O=C(O)C(F)(F)F | 100 |
| CC(C)CCn1c(Sc2ccc(C#N)c([N+](=O)[O-])c2)nnc1-c1ccc(N(C)C)cc1 | 97 |
| CC(C)(C)OC(=O)N1CCN(c2ccccc2NC(=O)c2cccc(C(F)(F)F)c2Oc2ccc(F)cc2)CC1 | 100 |
| COc1ccccc1Cn1ccnc1SCC(=O)Nc1cc(C(F)(F)F)ccc1Cl | 96 |
| COc1ccc(C2C(C(=O)Nc3cc(OC)c(OC)c(OC)c3)c3cc(OC)c(OC)cc3C(=O)N2C)cc1 (stereo not given) | 98 |
| O=C(Cc1cccc2ccccc12)N1CCc2cc3nccc(N4CCN5CCC[C@H]5C4)c3cc21 | 100 |
| O=C(Nc1cccc(OC2CCN(Cc3ccsc3)CC2)c1)c1ccc(C(F)(F)F)cc1.O=C(O)C(F)(F)F | 98 |
| CO/C(=C\C=C\c1cc2cc(Cl)c(Cl)cc2[nH]1)C(=O)NCCCN1CCN(c2cccc(O)c2)CC1 | 91 |
| Cc1ccc2c(=O)cc(CCc3cccc(F)c3F)n(CC(=O)N(Cc3ccc(-c4ccc(C(F)(F)F)cc4)cc3)C3CCN(C)CC3)c2n1.O=C(O)C(O)C(O)C(=O)O | 86 |
| Cc1cc(N2CCN(C3CCCCC3)CC2)nc2cccc(O)c12 | 100 |
| COc1ccc(NC(=O)/C=C/c2ccc(-c3ccccc3)cc2)cc1N1CCN(C)CC1.O=C(O)C(=O)O | 90 |
| Oc1cc(NC[C@@H]2CCC[C@@H]2NCc2ccc(Cl)c(Cl)c2)nc2ccccc12 | 100 |
| Fc1ccc(COc2ccc(Nc3ncnc4ccc(I)cc34)cc2Cl)cc1 | 86 |
| NCc1ccc(-c2cccc(CNC3CCN(Cc4ccccc4)CC3)c2)cc1.O=C(O)C(F)(F)F | 100 |
| O=C(Nc1cccc(Cl)c1)N(CCCn1ccnc1)Cc1csc(-c2ccc(CNCc3ccccc3)cc2)n1.O=C(O)C(F)(F)F | 100 |
| CN(C)CC(O)C(c1ccccc1)c1cccc(Br)c1.Cl (stereo not given) | 98 |
| CCCCN1CC[C@@H](CCC(O)c2ccnc3ccc(OCCC(C)C)cc23)[C@@H](CC)C1.O=C(O)C(=O)O (stereo not given in full) | 94 |
| O=C(NCCCCN1CCC(c2ccc3c(c2OCc2ccncc2)CCCC3)CC1)c1ccc(NC(=O)c2ccc(Cl)cc2)cc1 | 100 |

| SMILES | Inhibition [%] |
| --- | --- |
| COc1ccc(CN2CCCC(N3CC4(OC3=O)c3ccccc3-c3ccccc34)C2)c(O)c1 (stereo not given) | 92 |
| O=C(Nc1nc2ccc(Cl)cc2s1)c1csnn1 | 96 |
| CCCCCCCC1CCN(C[C@H](O)c2ccnc3ccc(OC)cc23)CC1.O=C(O)C(=O)O | 94 |
| COc1ccc2nccc(NC(=O)C3CCC(NCc4ccc5c(c4)NC(=O)CS5)CC3)c2c1 (stereo not given) | 94 |
| N=C(N)c1ccc(NC(=O)c2cc(Sc3ccc(O)c(C(=O)Nc4ccc(C(=N)N)cc4)c3)ccc2O)cc1 | 93 |
| CN1CCN(CC(=O)Nc2ccc(-c3ccc(-c4nc5ccccc5[nH]4)s3)cc2)CC1 | 100 |
| Cc1cc(Cl)c(S(=O)(=O)NC2CCCC2)cc1OCC(=O)NC1CCCCC1 | 97 |
| CC(=O)N(C)c1cccc(C(=O)Nc2ccc(-c3cccc(-c4nc5cccc(C)c5[nH]4)c3)cc2)c1 | 97 |
| CCNc1cc(C(=O)N[C@@H](Cc2ccccc2)[C@H](O)CNCCCc2ccc(OC)cc2)cc(N2CCCC2=O)c1.O=C(O)C(F)(F)F | 99 |
| CCOC(=O)CN(c1ccc(Br)cc1OCCOc1cc(Br)ccc1N(CC(=O)OCC)C(C)C(=O)OCC)C(C)C(=O)OCC (stereo not given) | 94 |
| C[C@@H](CC1CCCCC1)OC(=O)N[C@H]1CCN(C#N)C1 | 95 |
| CN(CCN(C)CC(O)c1ccc(Cl)c(Cl)c1)CC(O)c1ccc(Cl)c(Cl)c1.Cl (stereo not given) | 91 |
| CC(C)c1sc(N2CCN(C)CC2)nc1C(=O)NCCc1ccc(Cl)c(Cl)c1.O=C(O)C(F)(F)F | 98 |
| CCC[C@@H]([C@@H](CC1CCCCC1)C(=O)N[C@H](C(=O)Nc1nccs1)[C@H](C)O)N(O)C=O | 99 |
| O=C(Nc1ccc(CN2CCN(S(=O)(=O)c3ccc(Cl)s3)CC2)cc1)c1cccs1.O=C(O)C(F)(F)F | 92 |
| Br.CCCCCCCN(CCCCCCC)CCNc1cc(C)nc2ccccc12 | 89 |
| O=[N+]([O-])c1ccc(C2=NN(S(=O)(=O)c3c(Cl)cc(Cl)cc3Cl)CCCC2)cc1 | 99 |
| CN1CCN(CCCN(Cc2csc(-c3ccc(CNCc4ccccc4)cc3)n2)C(=O)Nc2ccc3ccccc3c2)CC1.O=C(O)C(F)(F)F | 94 |
| O=C(N[C@H]1CCN(Cc2ccc(OCCN3CCNCC3)c3ccccc23)C1)c1ccc(Cl)c(Cl)c1.O=C(O)C(F)(F)F | 100 |
| O=[N+]([O-])c1ccc2ncnc(Nc3ccc(F)c(Cl)c3)c2c1 | 100 |
